# Experimental data published in PubChem BioAssay AID431 (Sanford-Burnham Center for Chemical Genomics, 2006).
# Out of some 63,000 compounds screened, about 1,100 (1.7%) were called active.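 How the source made its calls: active means compounds whose percent cytotoxicity in the single-dose primary screen, scaled between solvent and toxic-drug controls, exceeds 50; inactive means the rest.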 Shown is part of a subset that was picked to be rich in actives. Potency and affinity values are given separately.
# Assay: viability loss of HPDE-C7K cells – cell-based, fluorescence, HTS, primary screen (AID 431);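 further: 0% = DMSO solvent wells and 100% = doxorubicin-treated wells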
# Conditions: HPDE-C7K KRASV12 cells, Alamar Blue viability, 48 h; at 10 µM; hits give high values
row,SMILES,cytotoxicity
1,Cc1cccc(NC(=O)c2oc3c(c2C)C(=O)CC(C)(C)C3)n1,-12.7% (inactive)
2,CCOC(=O)c1[nH]c2ccc(C)cc2c1N=CN(CC)CC,4.8% (inactive)
3,CCOc1ccc2nc(NCCO)[nH]c2c1,4.8% (inactive)
4,COc1cc2c(cc1OC)C(/C(C#N)=N\O)=NC(C)(C)C2,7% (inactive)
5,O=C(NCc1ccccn1)Nc1ccc(Cl)c(Cl)c1,1.8% (inactive)
6,O=C1CC(N2CCN(c3ccc(S(=O)(=O)N4CCCC4)cc3)CC2)C(=O)N1c1ccc(F)cc1 (centres undefined),-0.7% (inactive)
7,CCN(CC)S(=O)(=O)c1ccc(OC(C)C)nc1,-11.5% (inactive)
8,O=C(CSc1ncc(-c2ccccc2)nn1)NCc1ccco1,-13.8% (inactive)
9,O=C(c1ccc(S(=O)(=O)N2CCCC2)cc1)N1CCN(Cc2ccc3c(c2)OCO3)CC1,4.3% (inactive)
10,CCn1c(Sc2nc(C)nc3scc(-c4cccs4)c23)n[nH]c1=O,-16.8% (inactive)
11,COCCCNC(=O)c1c(N)n(/N=C/c2cccnc2)c2nc3ccccc3nc12,22.5% (inactive)
12,CCCCCCOC(=O)C(C#N)c1nc2ccccc2nc1N1CCN(C)CC1 (centres undefined),70.2% (active)
13,O=C1c2oc3ccc(F)cc3c(=O)c2C(c2ccncc2)N1CCN1CCOCC1 (centres undefined),-11.5% (inactive)
14,Cc1c(NC(=O)OCCSc2nc(N(C)C)nc(N(C)C)n2)sc(=S)n1C,66% (active)
15,C=C(c1ccc(O)cc1)c1ccc(O)cc1,12.5% (inactive)
16,O=C(Nc1ccc2oc(-c3ccccc3)nc2c1)c1ccc2c(c1)OCCO2,37% (inactive)
17,COc1ccc(CCNC(=O)Cn2c(=O)n(Cc3ccco3)c(=O)c3ccc(Cl)cc32)cc1OC,4.2% (inactive)
18,O=[n+]1cc(-c2ccc(F)cc2)n([O-])c2c1CCC2,-13.4% (inactive)
19,CC1=CC(C)C2C(=O)N(CCC[N+](C)(C)C)C(=O)C2C1 (centres undefined),14.9% (inactive)
20,CC1CC(=O)N(Cc2ccccc2)c2ccccc2N1C=O (centres undefined),7.1% (inactive)
21,COc1ccc(OCC(=O)Nc2ccccc2C(=O)N2CCCC2)cc1,-0.2% (inactive)
22,O=C(O)c1ccccc1C(=O)N1CCN(c2cccc(Cl)c2)CC1,0.5% (inactive)

row,SMILES,cytotoxicity
1,Cc1c(N(C)C(=O)c2ccco2)c(=O)n(-c2ccccc2)n1C,8.3% (inactive)
2,c1ccc(CN2CCN(c3nc4ccccc4n4cnnc34)CC2)cc1,1.8% (inactive)
3,O=C(c1ccccc1F)N1CCN(c2cccc(C(F)(F)F)c2)CC1,-5.2% (inactive)
4,c1ccc(CSc2nnc(-c3c[nH]c4ccccc34)o2)cc1,1.1% (inactive)
5,C=CCN(CC=C)S(=O)(=O)c1ccc2nc(NC(=O)C(C)C)sc2c1,69.9% (active)
6,COCc1cc(CN2CCCC2)c(O)c2ncccc12,-4.6% (inactive)
7,COc1ccc(Cl)cc1NC(=O)CN1CCC(n2nnc3cc(F)ccc32)CC1,5.7% (inactive)
8,COc1ccccc1Oc1nc2c(c(=O)n(Cc3ccccc3F)c(=O)n2C)n1C,18.8% (inactive)
9,COc1ccc(CCNC(=O)CSc2nc(-c3ccco3)cc(C(F)(F)F)n2)cc1OC,-11.5% (inactive)
10,CCOC(=O)C1=C(N)n2c(s/c(=C\c3cccnc3)c2=O)=C(C(=O)OC)C1c1cccnc1 (centres undefined),-15.5% (inactive)
11,Cn1cc(/C=N/n2cnc3sc4c(c3c2=O)CCCC4)c2ccccc21,7.8% (inactive)
12,N#Cc1nc(-c2ccc(OCc3ccccc3)cc2)oc1NCc1cccnc1,12.7% (inactive)
13,COc1ccc(-n2c3c(cc(C(=O)Nc4ccc5c(c4)C(=O)NC5=O)c2=O)C(=O)CCC3)cc1,61.2% (active)
14,CN1CCc2nc(SCC(=O)Nc3ccc(F)cc3)c(C#N)cc2C1,-5% (inactive)
15,O=C(Nc1ccc(F)cc1Cl)c1ccc2c(=O)n3c(nc2c1)CCCCC3,-3.1% (inactive)
16,CCOC(=O)C1=C(N2CCCCC2)c2cc3c(n2C1=O)CCCC3,3.2% (inactive)
17,COc1cccc(C(=O)/C=C/Nc2cc(C)ccc2O)c1,69.1% (active)
18,COc1ccc(S(=O)(=O)NC2CC3CCC2C3)cc1Cl (centres undefined),5% (inactive)
19,O=S(=O)(Nc1ccc2c(c1)nc1n2CCN(Cc2ccccc2)C1)c1ccc(Cl)cc1,51.1% (active)
20,O=C(CN1CCc2ccccc2C1)c1cccs1,-6.1% (inactive)
21,O=c1[nH]c(=O)n([C@H]2C[C@H](O)[C@@H](CO)O2)cc1F,55.6% (active)
22,Cc1cc(C)c2c(CN3CCN(C/C=C/c4ccccc4)CC3)cc(=O)oc2c1,72.7% (active)

row,SMILES,cytotoxicity
1,Clc1ccccc1Cn1nnc2c(Nc3ccccc3)ncnc21,-4.9% (inactive)
2,COc1ccc(S(=O)(=O)n2nc(OC(=O)c3ccc(C)cc3)cc2N)cc1,-7.7% (inactive)
3,COc1ccc(-c2[nH]ncc2-c2cnn(-c3ccccc3)c2)c(O)c1,2.7% (inactive)
4,CCn1c(SCC(=O)Nc2ccc(S(=O)(=O)Nc3ccccn3)cc2)nnc1-c1ccncc1,-0.6% (inactive)
5,CCc1[nH]nc2c1C(C(C)C)C(C#N)=C(N)O2 (centres undefined),-20.8% (inactive)
6,CC1CCN(C(=O)CSc2nc(N)cc(N)n2)CC1,-11.1% (inactive)
7,CCOc1ccc(-c2nnn(CC(=O)Nc3cc(OC)ccc3OC)n2)cc1OCC,70.6% (active)
8,COC(=O)/C(=C1/Oc2cc3c(cc2S1)OCO3)C(F)(F)F,-15.1% (inactive)
9,Cc1noc(/C=C/NCc2cccnc2)c1S(=O)(=O)N(C)CC(=O)N1CCc2ccccc21,2.4% (inactive)
10,Cc1ccc(SC(C)C(=O)NCC(C)C)cc1 (centres undefined),0% (inactive)
11,CC1CN(c2nnnn2-c2ccccc2)CC(C)O1 (centres undefined),-6.4% (inactive)
12,CSc1ccc(S(=O)(=O)Nc2ccc(N3CCOCC3)c(Cl)c2)cc1,-2.9% (inactive)
13,CC1(N2CCOCC2)CC2(O)C(=[N+]1[O-])CCc1nonc12 (centres undefined),17.7% (inactive)
14,CCOC(=O)N1CCN(C(=O)c2ccc3c(c2)sc2nc(-c4ccccc4)cn23)CC1,6.1% (inactive)
15,O=C(Nc1ccc(O)cc1)c1ccc(C(=O)c2ccccc2)o1,-1.3% (inactive)
16,Cc1ccccc1S(=O)(=O)Cc1ccc(C(=O)N2CCN(c3cccc(C)c3C)CC2)o1,73.9% (active)
17,O=S(=O)(c1ccc2ccccc2c1)N1CCCCC1,5.8% (inactive)
18,COc1ccccc1OCc1nnc(SCC(=O)Nc2ccc(C)cc2)n1C,-9.9% (inactive)
19,C#CCOC(=O)CCC(=O)Nc1cc(OC)nc(OC)n1,-8% (inactive)
20,O=C(COc1ccc(F)c(Cl)c1)c1ccc[nH]1,-3.1% (inactive)
